Activity calls are given as the source filed them. The calls were made as follows: active = hit-call score of the fitted dose curve at least 0.9, where 1 is the maximum; inactive = score below 0.9.
Tests used:
[1] = read-out: Monokine induced gamma interferon (MIG), CXCL9 (gene 4283); experiment: BSK_hDFCGF_MIG: BioMAP Diversity Plus: hDFCGF Assay for Monokine induced gamma interferon (MIG) Biomarker Activity (AID 2283063); conditions: primary human foreskin fibroblasts; actives raise or lower the signal
Outline: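 MIG signal, determined by ELISA, reflects 24 h chemical exposure of human skin primary fibroblasts. DMSO serves as negative control and baseline.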

[2] = read-out: Matrix Metallopeptidase 1 (MMP1), MMP1 (gene 4312); experiment: BSK_hDFCGF_MMP1: BioMAP Diversity Plus: hDFCGF Assay for Matrix Metallopeptidase 1 (MMP1) Biomarker Activity (AID 2283064); conditions: primary human foreskin fibroblasts; actives raise or lower the signal
Outline: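 hDFCGF primary fibroblasts (human foreskin); chemical added; 24 h; MMP1 by ELISA; bidirectional fit vs DMSO.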

[3] = read-out: Plasminogen activator inhibitor-1 (PAI1), SERPINE1 (gene 5054); experiment: BSK_hDFCGF_PAI1: BioMAP Diversity Plus: hDFCGF Assay for Plasminogen activator inhibitor-1 (PAI1) Biomarker Activity (AID 2283066); conditions: primary human foreskin fibroblasts; actives raise or lower the signal
Outline: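 Human foreskin fibroblasts in the hDFCGF system were dosed with compound for 24 h; PAI-1 was quantified by ELISA. Bidirectional curve fitting used DMSO as negative control and baseline.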

[4] = read-out: Intercellular Adhesion Molecule 1 (ICAM1), ICAM1 (gene 3383); experiment: BSK_KF3CT_ICAM1: BioMAP Diversity Plus: KF3CT Assay for Intercellular Adhesion Molecule 1 (ICAM1) Biomarker Activity (AID 2283067); conditions: primary human keratinocytes with fibroblasts; actives raise or lower the signal
Outline: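 Dose the keratinocyte/fibroblast co-culture, wait 24 h, measure ICAM-1 by ELISA, then fit increases or decreases against DMSO. Cytotoxicity is checked in parallel cultures by SRB total-protein staining.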

[5] = read-out: Interferon-gamma inducible Protein 10 (IP10), CXCL10 (gene 3627); experiment: BSK_KF3CT_IP10: BioMAP Diversity Plus: KF3CT Assay for Interferon-gamma inducible Protein 10 (IP10) Biomarker Activity (AID 2283068); conditions: primary human keratinocytes with fibroblasts; actives raise or lower the signal
Outline: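 Signal is secreted/surface IP-10 by ELISA in a human primary skin co-culture of keratinocytes and foreskin fibroblasts, taken 24 h post-dosing; DMSO served as negative control.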

[6] = BSK_KF3CT_SRB: Viability Assessment in the BioMAP Diversity Plus: KF3CT Assay (AID 2283069); conditions: primary human keratinocytes with fibroblasts;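 also: fitted for both signal gain and loss against DMSO baseline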
Outline: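 Keratinocytes co-cultured with foreskin fibroblasts (human primary); chemical added, 24 h; fix 10% TCA, stain 0.1% SRB, A560. Bidirectional fit vs DMSO.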

[7] = read-out: Interleukin-1 alpha (IL1a), IL1A (gene 3552); experiment: BSK_KF3CT_IL1a: BioMAP Diversity Plus: KF3CT Assay for Interleukin-1 alpha (IL1a) Biomarker Activity (AID 2283070); conditions: primary human keratinocytes with fibroblasts; actives raise or lower the signal
Outline: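 Chemicals were dosed onto co-cultured human keratinocytes and foreskin fibroblasts, IL-1a was quantified by ELISA at 24 h, and activity was fitted in both directions relative to DMSO controls.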

[8] = read-out: TIMP metallopeptidase inhibitor 2 (TIMP2), TIMP2 (gene 7077); experiment: BSK_KF3CT_TIMP2: BioMAP Diversity Plus: KF3CT Assay for TIMP metallopeptidase inhibitor 2 (TIMP2) Biomarker Activity (AID 2283071); conditions: primary human keratinocytes with fibroblasts; actives raise or lower the signal
Outline: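 Human primary keratinocyte/foreskin fibroblast co-culture dosed with chemical and sampled at 24 h. TIMP-2 levels quantified by ELISA; bidirectional fitting against DMSO negative control as baseline.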

[9] = read-out: Transforming growth factor beta 1 (TGFb1), TGFB1 (gene 7040); experiment: BSK_KF3CT_TGFb1: BioMAP Diversity Plus: KF3CT Assay for Transforming growth factor beta 1 (TGFb1) Biomarker Activity (AID 2283072); conditions: primary human keratinocytes with fibroblasts; actives raise or lower the signal
Outline: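 Human keratinocyte plus foreskin fibroblast primary co-culture, dosed with chemical for 24 h. TGF-b1 quantified by ELISA. Activity fitted bidirectionally against DMSO negative control as baseline.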

[10] = read-out: C-C motif chemokine 2 (Homo sapiens) (UniProt P13500); experiment: BSK_KF3CT_MCP1: BioMAP Diversity Plus: KF3CT Assay for Monocyte Chemoattractant Protein 1 (MCP1/CCL2) Biomarker Activity (AID 2283073); conditions: primary human keratinocytes with fibroblasts; actives raise or lower the signal
Outline: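 Keratinocytes and foreskin fibroblasts were co-cultured, dosed with chemical, and sampled 24 h later. MCP-1 was quantified by ELISA, and the endpoint was analyzed with bidirectional fitting using DMSO as negative control.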

[11] = read-out: urokinase plasminogen activator (uPA), PLAU (gene 5328); experiment: BSK_KF3CT_uPA: BioMAP Diversity Plus: KF3CT Assay for urokinase plasminogen activator (uPA) Biomarker Activity (AID 2283075); conditions: primary human keratinocytes with fibroblasts; actives raise or lower the signal
Outline: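 ELISA readout of uPA, analyzed for signal gain or loss relative to DMSO, from a human primary keratinocyte–foreskin fibroblast co-culture measured 24 h after chemical treatment.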

[12] = read-out: E-selectin (Homo sapiens) (UniProt P16581); experiment: BSK_LPS_Eselectin: BioMAP Diversity Plus: LPS Assay for Eselectin Biomarker Activity (AID 2283077); conditions: primary human HUVEC with PBMC; actives raise or lower the signal
Outline: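 Signal of E-selectin, detected by ELISA, served as the endpoint; cells were umbilical vein endothelium with PBMC, read 24 h after treatment. DMSO defined baseline, and both increases and decreases were fitted.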

[13] = read-out: Interleukin-8 (IL8), CXCL8 (gene 3576); experiment: BSK_LPS_IL8: BioMAP Diversity Plus: LPS Assay for Interleukin-8 (IL8) Biomarker Activity (AID 2283078); conditions: primary human HUVEC with PBMC; actives raise or lower the signal
Outline: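 Endothelial cells and PBMC from human donors are co-cultured, treated with chemicals and LPS, then assayed for IL-8 by ELISA after 24 h. Parallel SRB staining (0.1% SRB after 10% TCA fixation, 560 nm) flags cytotoxicity.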

[14] = read-out: Interleukin-1 alpha (IL1a), IL1A (gene 3552); experiment: BSK_LPS_IL1a: BioMAP Diversity Plus: LPS Assay for Interleukin-1 alpha (IL1a) Biomarker Activity (AID 2283080); conditions: primary human HUVEC with PBMC; actives raise or lower the signal
Outline: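 Measured: IL-1 alpha via ELISA at 24 h in LPS-activated human umbilical vein endothelium–PBMC co-culture. Baseline: DMSO, bidirectional fitting.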

[15] = read-out: Monocyte Chemoattractant Protein-1 (MCP1), CCL2 (gene 6347); experiment: BSK_LPS_MCP1: BioMAP Diversity Plus: LPS Assay for Monocyte Chemoattractant Protein-1 (MCP1) Biomarker Activity (AID 2283081); conditions: primary human HUVEC with PBMC; actives raise or lower the signal;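 as to AC50: secreted MCP-1 protein quantified by ELISA in culture supernatant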
Outline: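 LPS-stimulated HUVEC/PBMC co-culture; chemical, 24 h; MCP-1 by ELISA; bidirectional fit vs DMSO; cytotoxicity via SRB (0.1% stain, 10% TCA fix, 560 nm) in parallel wells.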

CD40, CD40 (gene 958) = experiment: BSK_LPS_CD40: BioMAP Diversity Plus: LPS Assay for CD40 Biomarker Activity (AID 2283076); conditions: primary human HUVEC with PBMC; actives raise or lower the signal
Outline: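 CD40 signal, measured by ELISA, is fitted in both directions relative to DMSO vehicle. The system is an LPS-driven human vascular primary co-culture of endothelial cells and PBMC, sampled 24 h after compound addition.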

[16] = read-out: Vascular cell adhesion molecule 1 (VCAM1), VCAM1 (gene 7412); experiment: BSK_hDFCGF_VCAM1: BioMAP Diversity Plus: hDFCGF Assay for Vascular cell adhesion molecule 1 (VCAM1) Biomarker Activity (AID 2283065); conditions: primary human foreskin fibroblasts; actives raise or lower the signal
Outline: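 Cells are dosed, cultured for 24 h, then VCAM-1 is quantified by ELISA; signal increases and decreases are both fitted relative to DMSO.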

[17] = read-out: Matrix Metallopeptidase 9 (MMP9), MMP9 (gene 4318); experiment: BSK_KF3CT_MMP9: BioMAP Diversity Plus: KF3CT Assay for Matrix Metallopeptidase 9 (MMP9) Biomarker Activity (AID 2283074); conditions: primary human keratinocytes with fibroblasts; actives raise or lower the signal;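 as to AC50: MMP9 protein level quantified by ELISA in the co-culture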
Outline: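 Human keratinocyte/foreskin fibroblast co-culture; compound added; 24 h; MMP-9 by ELISA; bidirectional fit vs DMSO baseline.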

[18] = BSK_LPS_SRB: Viability Assessment in the BioMAP Diversity Plus: LPS Assay (AID 2283079); conditions: primary human HUVEC with PBMC;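 also: total protein by sulforhodamine B absorbance as a cytotoxicity measure; measured one day after compound addition; fitted in both directions against DMSO so loss or gain of signal counts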
Outline: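 Overt cytotoxicity was gauged by sulforhodamine B total-protein staining in a primary human vascular endothelial and mononuclear cell co-culture 24 h post-dosing. Activity was fitted in both directions relative to DMSO.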

Measured: AC50

Chain of E-selectin (Homo sapiens) (P16581 whole entry, looked up): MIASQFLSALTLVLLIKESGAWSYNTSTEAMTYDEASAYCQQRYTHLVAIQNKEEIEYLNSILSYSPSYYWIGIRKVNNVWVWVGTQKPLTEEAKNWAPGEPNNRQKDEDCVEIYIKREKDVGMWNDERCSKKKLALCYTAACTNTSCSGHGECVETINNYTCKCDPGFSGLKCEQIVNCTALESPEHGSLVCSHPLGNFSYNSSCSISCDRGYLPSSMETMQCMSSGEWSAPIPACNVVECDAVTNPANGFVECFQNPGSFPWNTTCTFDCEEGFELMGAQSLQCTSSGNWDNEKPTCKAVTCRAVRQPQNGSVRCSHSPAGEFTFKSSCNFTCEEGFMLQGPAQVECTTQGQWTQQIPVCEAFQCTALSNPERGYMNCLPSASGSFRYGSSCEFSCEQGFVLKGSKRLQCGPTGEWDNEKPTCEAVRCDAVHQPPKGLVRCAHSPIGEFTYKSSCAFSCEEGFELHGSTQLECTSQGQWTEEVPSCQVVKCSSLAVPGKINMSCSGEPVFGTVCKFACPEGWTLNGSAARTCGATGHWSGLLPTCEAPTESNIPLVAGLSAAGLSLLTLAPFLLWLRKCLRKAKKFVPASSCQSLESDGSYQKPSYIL

CCc1c(C(=O)NN2CCCCC2)nn(-c2ccc(Cl)cc2Cl)c1-c1ccc(Br)cc1
active: [1] 4.28 µM | [2] 3.03 µM | [3] 2.3 µM | [5] 13.1 µM | [6] 7.2 µM | [7] 9.35 µM | [8] 5.8 µM | [9] 6.72 µM | [10] 13 µM | [11] 7.27 µM | [12] 7.44 µM | [13] 5.2 µM | [14] 10.4 µM | [15] 8.8 µM
inactive: [4]

CNCc1cc(F)ccc1Oc1ccc(Cl)c(Cl)c1
active: [11] 30.5 µM | CD40, CD40 (gene 958) 15 µM | [13] 15.7 µM | [15] 26.2 µM
not listed: [2] | [16] | [17] | [18]
inactive: all other assays above

Oc1ccc2ccccc2c1N=Nc1ccccc1
active: [8] 3.97 µM | [9] 6.33 µM | [17] 3.97 µM
not listed: [2] | [3] | CD40, CD40 (gene 958)
inactive: all other assays above

CCNc1cccc(C)c1
not listed: [3] | [16] | [17]
inactive: all other assays above

Nc1nc(N)c2nc(CNc3ccc(C(=O)N[C@@H](CCC(=O)O)C(=O)O)cc3)cnc2n1
not listed: [2] | CD40, CD40 (gene 958) | [16] | [18]
inactive: all other assays above

CC(=O)Oc1ccccc1C(=O)O
not listed: [2]
inactive: all other assays above

CCCCCCCCCCCCCCCC
not listed: [2] | [16] | [17] | [18]
inactive: all other assays above

Cc1ccc(C)c(C)c1
not listed: [2] | CD40, CD40 (gene 958) | [16] | [17] | [18]
inactive: all other assays above

COCCOC[C@H](CC1(C(=O)NC2CCC(C(=O)O)CC2)CCCC1)C(=O)Oc1ccc2c(c1)CCC2 (stereo not given in full)
not listed: [2] | CD40, CD40 (gene 958) | [17]
inactive: all other assays above

O=[N+]([O-])C(CO)(CO)CO
not listed: [3] | CD40, CD40 (gene 958) | [16] | [17]
inactive: all other assays above

Clc1cc(Cl)c(Cl)cc1Cl
not listed: [2]
inactive: all other assays above

Cc1cccc(C)c1O
not listed: [2] | [3] | [18]
inactive: all other assays above

CCCCCCCCCCO
not listed: [2] | [17] | [18]
inactive: all other assays above

Source: PubChem BioAssay (EPA / NIEHS)
